Structures are written as SMILES. The whole screen tested about 360,000 compounds, of which about 7,500 (2.1%) were called active. Roughly 20% stayed inconclusive and do not appear here. This is one part of a sample in which actives are shown more often than they occur. Values without a mark were called inactive. Calls follow the shape of the dose curve; as a rule, active = well fitted inhibition curve with a large enough effect; inconclusive = small, poorly fitted or top-dose-only effect, or effect the other way; inactive = flat fitted curve, though single readings scatter.
% is scaled to controls: 0 for no effect and ±100 for the full control effect; potency is read from the fitted curve at half-maximal effect.

This test can be described thus: Nrf2 qHTS screen for inhibitors. Also: nearly all actives have a fitted effect of over 60% in size. Particulars: A549 ARE-Fluc reporter, luciferase luminescence, 18-24 h; series mostly up to 46 µM; activity change, negative = inhibition: at the top concentration. In outline:
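A549 ARE_Fluc cells (5000/well, 5% FBS OPTI-MEM) pre-incubated 2 h, then treated with compounds 18-24 h at 37C/5% CO2 in concentration-response. CellTiter-Fluor viability read first; BugLite luciferase luminescence after 15 min at room temperature gives Nrf2 activity.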
A general note: qHTS replaces the single test concentration by a dilution series.
Regarding `CC1CCc2[nH]c3ccc(C(=O)N(C)CC(=O)Nc4cccc(F)c4)cc3c2C1` (configuration not stated), the “activity change, negative = inhibition” value is 2.56%. Consider `COc1cccc(NC(=O)CSc2cc(=O)n(C)c3ccc(Cl)cc23)c1`, for which the “activity change, negative = inhibition” value is -28%.

Regarding `O=C(CSc1nc2ccccc2c(=O)n1Cc1ccc(F)cc1)NCC1CCCO1` (configuration not stated), the “activity change, negative = inhibition” value was 6.13%. On the same count and under the same terms, then `Cc1nn(CC(=O)O)c(=O)c2cc3cc(F)ccc3n12`, with 1.3%; and `O=C(Nc1nc2c(F)cc(F)cc2s1)C1COc2ccccc2O1` (configuration not stated), with 0%. The same measure, in the same setting: then `Cn1c(CNC(=O)c2ccco2)nnc1SCC(=O)N1CCN(c2ccccc2)CC1`, with -11.5%; and `Cc1ccc2[nH]cc(CCNC(=O)C3CCCCC3)c2c1`, with -15.9%.

For `Cc1ccc(Nc2c(-c3ccc(C)cc3)nc3cnccn23)cc1`, the activity change, negative = inhibition was -2.28% [at 9.27 µM]. `c1ccc(C(=NNc2nc3ccccc3s2)c2ccccn2)cc1`: the Potency was 9.2 µM (active). `CC(Nc1ncnc2ccc(-c3ccc4c(c3)OCO4)cc12)c1ccco1` (configuration not stated): the “activity change, negative = inhibition” value is -6.5%. As for `Cc1cccc(NC(=O)Cn2cc(S(=O)(=O)Cc3ccccc3Cl)c3ccccc32)c1`, the “activity change, negative = inhibition” value was -4.12%. As to `CCOc1cc(N2CCOCC2)c(OCC)cc1NC(=O)COC(=O)[C@H](Cc1c[nH]c2ccccc12)NC(C)=O`, the “activity change, negative = inhibition” value was -12.5%.

As for `CC1C=CCC2C(=O)N(c3cccc(C(=O)N4CCCCCC4)c3)C(=O)C12` (configuration not stated), the “activity change, negative = inhibition” value was 10.5%.

As for `COc1ccc(C2=Nn3c(nnc3-c3ccccc3OC)SC2)cc1OC1CCCC1`, the Potency is 16.4 µM (active). For `COc1cc(OC)cc(-c2nc3nc(C)c(CCC(=O)Nc4ccccc4)c(C)n3n2)c1`, the “activity change, negative = inhibition” value is -0.881%. As to `COc1ccc(CCNC(=O)c2ccc(-n3c(C)cc4c3CCCC4)cc2)cc1OC`, the “activity change, negative = inhibition” value is 6.59%. For the compound `CC(Nc1nc(C(F)(F)F)nc2ccccc12)c1cccs1` (configuration not stated), the “activity change, negative = inhibition” value was 4.12%. Turning to `Cc1oc2ccc(O)c(CN3CCCCC3)c2c1C(=O)Nc1cccc(C(F)(F)F)c1`, the “activity change, negative = inhibition” value was 4.68%. Turning to `O=C(Nc1ncc([N+](=O)[O-])s1)C1COc2ccccc2O1` (configuration not stated), the Potency is 14.6 µM (active).

For `CC(=O)c1c(C)[nH]c(C(=O)OCC(=O)NCCC(C)C)c1C`, the Potency was 11.6 µM (active). Take `COc1ccc(Cn2c(=O)sc3ccccc32)cc1OC`: the Potency is 25.9 µM (active). In the case of `CCCC12CN3CC(CCC)(CN(C1)C3c1c[nH]c3ccc(OC)cc13)C2=O` (configuration not stated), the “activity change, negative = inhibition” value is -15.7%.

`Cc1ccc(-c2ccc(=O)n(Cc3ccc(F)cc3Cl)n2)cc1`: the Potency entry was “inactive”.

As for `O=C(Nc1cc(S(=O)(=O)N2CCCCC2)ccc1Cl)C1COc2ccccc2O1` (configuration not stated), the “activity change, negative = inhibition” value is -17.2%. As to `CCCSc1ncc(Cl)c(C(=O)Nc2sc3c(c2C(=O)NCCOC)CCCC3)n1`, the “activity change, negative = inhibition” value was -19.9%. On to `C=CCCC(=O)N1C[C@H]2CON(C)[C@H]2C[C@H]1c1cccc(Nc2ccccc2)c1`, for which the “activity change, negative = inhibition” value is 6.32%. As for `Cc1ccc2cccc(NC(=O)c3cccc4ccccc34)c2n1`, the “activity change, negative = inhibition” value was -5.31%. `O=[N+]([O-])c1ccc(N=NNc2ccc([N+](=O)[O-])cc2)cc1`: the “activity change, negative = inhibition” value is 4.41%. Regarding `O=C(CN1CCN(C(=S)NC2CCCC2)CC1)Nc1ccc(Oc2ccccc2)cc1`, the Potency is 16.4 µM (active).

With `COc1ccccc1C(=O)c1ccccc1C(=O)c1ccccc1`, the “activity change, negative = inhibition” value is 0.817%. For the compound `CCOC(=O)[C@H]1[C@H]2COc3ccc(Br)cc3[C@@H]2N2C(=O)CN(C)C(=O)[C@@]12C`, the “activity change, negative = inhibition” value was -13.2%. Regarding `CCOc1ccc(-c2n[nH]c3c2C(c2ccccc2OC)N(c2ccc(Br)cc2)C3=O)cc1` (configuration not stated), the “activity change, negative = inhibition” value is -90.3%. The same measure, in the same setting: then `Cc1ccc(CCNC(=O)c2nnc(Cc3cccc(F)c3)o2)cc1`, with -25.7%. As to `CN(C(=O)c1cccc(NC(=O)Cc2cccc(NC(=O)C3CCCN(C(=O)C4CC4)C3)c2)c1)C1CCC1` (configuration not stated), the “activity change, negative = inhibition” value was -3.67%. As for `O=C(Nc1ccc(S(=O)(=O)NCC2CCCO2)cc1)c1ccc(F)cc1` (configuration not stated), the Potency was 11.6 µM (active). In the case of `COc1ccc(Cl)cc1NC(=O)COC(=O)c1ccc(Br)o1`, the “activity change, negative = inhibition” value is 16.4%.

With `O=C1/C(=C\c2ccc(O)cc2)CCC1CNc1ccc(Cl)cc1` (configuration not stated), the “activity change, negative = inhibition” value was 7.1%. Consider `O=C(CC1SC(=Nc2ccccc2)N(Cc2ccccn2)C1=O)Nc1cccc(Cl)c1` (configuration not stated), for which the Potency was 25.9 µM (active).

In the case of `COc1ccc(NS(=O)(=O)c2ccc(O)c(C(=O)OCC(=O)NC3CCCCC3)c2)cc1`, the “activity change, negative = inhibition” value is 11.7%. As to `O=C1OC(Oc2ccc(Br)cc2)(c2ccccc2)c2ccccc21` (configuration not stated), the “activity change, negative = inhibition” value is -9.2%.

Turning to `COc1ccccc1N1CCN(S(=O)(=O)c2ccc(Cl)cc2)CC1`, the “activity change, negative = inhibition” value is -28.2%. As for `CN1C(=O)C(CC(=O)Nc2ccccc2)S/C1=N/c1nccs1` (configuration not stated), the “activity change, negative = inhibition” value is 2.37%. With `COc1ccccc1-c1ccnc2[nH]n(-c3ccccc3)c(=O)c12`, the “activity change, negative = inhibition” value is -1.14%. Consider `CCOC(=O)c1c(-c2ccccc2)oc2cc(Br)c(O)c(C=O)c12`, for which the Potency was 20.6 µM (active). As for `CCCCn1c(SCC(=O)N2CCC(C(=O)OCC)CC2)nc2cc(S(N)(=O)=O)ccc21`, the “activity change, negative = inhibition” value was -3.7%.

As to `C=CCC[C@@H](Cc1ccc(F)cc1)C(=O)O[C@H](CNC(=O)[C@H](CC=C)CC(=O)N(CCO)Cc1ccccc1)c1ccccc1`, the Potency was 18.4 µM (active).

In the case of `Cc1oc(-c2ccccc2)nc1Cn1c(SCc2cccc(C(F)(F)F)c2)nc2cccnc21`, the Potency was 25.9 µM (active).

For `Cc1cc(OCC(=O)Nc2ncn[nH]2)c(C)c(C)c1Br`, the “activity change, negative = inhibition” value was 5.95%. With `N#Cc1nc(COc2ccc(-c3ccccc3)cc2)oc1NCc1cccnc1`, the Potency is 13 µM (active). Regarding `O=C1C(F)N([S+](=O)([O-])c2ccc3c(c2)OCCO3)CCN1[S+](=O)([O-])c1c(F)cccc1F` (configuration not stated), the “activity change, negative = inhibition” value is 1.59%.

For the compound `CCCCOc1ccc(C(=O)N2CC(=O)Nc3ccc(Br)cc3C2c2ccc(F)cc2)cc1` (configuration not stated), the activity change, negative = inhibition was -25.1% [at 9.27 µM]. Regarding `CCOC(=O)C1=C(c2ccccc2)Nc2ncnn2C1c1ccc(Cl)cc1` (configuration not stated), the “activity change, negative = inhibition” value was -3.16%.

Take `Cc1cc(C)n2ncc(C(=O)N3CCCC3)c2n1`: the “activity change, negative = inhibition” value was 14.2%. In the case of `CN(C)S(=O)(=O)c1ccc(NC(=O)N2CCOCC2)cc1`, the “activity change, negative = inhibition” value was 12.1%. For the compound `COc1cccc(Oc2ccc(N)cc2)c1`, the “activity change, negative = inhibition” value was 14.4%. For `O=C(C1CCCN(S(=O)(=O)c2cccc3nonc23)C1)N1CCN(c2ccccc2F)CC1` (configuration not stated), the “activity change, negative = inhibition” value is -25%. Still for that read-out and setting: then `CN1CCOC1c1ccc(C2OCCN2C)cc1` (configuration not stated), with 0.88%; and `O=C(CCCn1c(SCC(=O)c2ccccc2)nc2ccccc2c1=O)NCC1CCCO1` (configuration not stated), with -22%; and `O=C1N[C@@H](c2ccccc2)COC(=O)[C@H](Cc2ccc(F)cc2)C/C=C\C[C@@H]1CC(=O)N(CCO)Cc1ccccc1`, with -25.7%. On the same count and under the same terms, then `COc1ccc(C(=O)COC(=O)c2ccc([N+](=O)[O-])s2)cc1OC`, with 10.6%. Consider `COc1cccc(C2c3c(ncn(-c4cccc(Br)c4)c3=N)Oc3ccc4ccccc4c32)c1` (configuration not stated), for which the “activity change, negative = inhibition” value was 5.52%. As for `O=C(Nc1cccc(Cl)c1)OCc1ccccn1`, the “activity change, negative = inhibition” value is 12.3%.

The values above are taken from PubChem BioAssay AID504444 (National Center for Advancing Translational Sciences (NCATS), 2011).
